# Assay outcomes: PubChem BioAssay, Sanford-Burnham Center for Chemical Genomics
# Artemis endo inh: blocks endonuclease activity of human Artemis; recombinant Artemis, quenched FAM hairpin cleavage fluorescence; Q96SD1; inhibition, % at 10 µM; 30,000 compounds, 0.78% hits;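 active means at 10 µM dose, at least 30% inhibition, measured as corrected fluorescence normalized to stimulator and neutral control wells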
# Target sequence (Q96SD1 whole entry, looked up): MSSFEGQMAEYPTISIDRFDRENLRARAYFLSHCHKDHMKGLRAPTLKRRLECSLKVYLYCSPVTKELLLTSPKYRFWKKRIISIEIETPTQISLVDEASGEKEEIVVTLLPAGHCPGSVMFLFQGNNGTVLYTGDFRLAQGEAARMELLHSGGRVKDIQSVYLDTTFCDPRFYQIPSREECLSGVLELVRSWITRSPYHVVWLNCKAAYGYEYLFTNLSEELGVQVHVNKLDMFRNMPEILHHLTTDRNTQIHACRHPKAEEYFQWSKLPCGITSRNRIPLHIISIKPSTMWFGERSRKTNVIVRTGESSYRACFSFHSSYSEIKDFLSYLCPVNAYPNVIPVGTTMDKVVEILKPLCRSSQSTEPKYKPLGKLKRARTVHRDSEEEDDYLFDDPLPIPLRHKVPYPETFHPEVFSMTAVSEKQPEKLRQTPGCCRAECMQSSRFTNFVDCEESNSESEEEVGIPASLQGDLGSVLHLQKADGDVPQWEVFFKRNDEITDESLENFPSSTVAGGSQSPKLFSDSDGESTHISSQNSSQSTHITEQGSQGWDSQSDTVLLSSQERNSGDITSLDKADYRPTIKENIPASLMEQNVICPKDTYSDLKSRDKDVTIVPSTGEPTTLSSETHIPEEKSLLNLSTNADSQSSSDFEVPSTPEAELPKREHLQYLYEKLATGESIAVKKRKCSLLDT
# Active calls of the source: *. Only a selection was taken, and hits are over-represented in it overall.
SMILES,Artemis endo inh
CC(C)N(CCCNC(=O)C1CCN(S(=O)(=O)N2CCOCC2)CC1)Cc1ccccc1,-8
COc1cccc(/C=N/Nc2nn3cnnc3c3ccccc23)c1O,35*
CCS(=O)(=O)NCCc1csc(C)n1,2
CCn1c(SCC(=O)c2ccc(F)cc2)nnc1-c1ccoc1C,6
CCOC(=O)CSc1nnnn1-c1cc(OC)c(Cl)cc1OC,-13
Cc1cc2sc(C(=O)O)c(C)c2s1,-5
CC(=O)c1c(C(C)=O)c(C)n(-c2ccc(N)c(C)c2)c1C,-1
CCOC(=O)c1c(C)[nH]c(C=Nc2ccc(OC)cc2)c1O,10
Cc1nc(NC(=O)c2cc3c(C)nn(-c4ccccc4)c3s2)sc1C(=O)Nc1ccccc1,83*
COc1ccccc1NC(=O)C(=O)N/N=C(\C)CC(=O)Nc1ccc(OCc2ccccc2)cc1,33*
CSc1nnc(-c2ccccc2N=Cc2c(C)[nH]n(-c3ccc4ccccc4c3)c2=O)c(=O)[nH]1,32*
Cc1[nH]n2c(=O)cc(C(C)(C)C)nc2c1-c1ccccc1,15
O=C(Nc1ccccc1)Nc1ccc(S(=O)(=O)N2CCCCC2)cc1,3
O=C(Cc1cccs1)Nc1ccc(-c2nnc(-c3ccccc3)o2)cc1,-2
Cc1ccc(-c2cc(C(=O)NCc3ccco3)c3ccccc3n2)o1,11
c1ccc(-c2ccc(C3=Nn4c(Cn5nnc6ccccc65)nnc4SC3)cc2)cc1,33*
C=CCn1c(SCC(=O)Nc2cc(C)on2)nc2sc(CC)cc2c1=O,2
Cc1cc(OCC(=O)Nc2ccc(N3CCCC3)cc2)cc(C)c1Cl,66*
C=CCNC(=S)N/N=C/c1ccc(-c2cc(Cl)ccc2Cl)o1,1
Cc1ccccc1C(=O)OCCCN=C1NS(=O)(=O)c2ccccc21,1
CC(C)c1nc2sc3c(SCC(=O)NCc4ccco4)ncnc3c2c2c1CCC2,29
O=C1c2ccccc2C(=O)N1OCc1cccc(Cl)c1,55*
C=CCSc1nnc(-c2ccccc2N=Cc2c(C)[nH]n(-c3ccccc3)c2=O)c(=O)[nH]1,-2
O=c1c2ccccc2nc(SCc2cn3ccsc3n2)n1-c1ccc(F)cc1,13
Cc1cc(N2C(=O)C(O)=C(C(=O)c3ccco3)C2c2ccc(O)cc2)no1 (stereo not given),-2
SMILES,Artemis endo inh
O=S(=O)(NCCSc1nnc(-c2ccco2)n1-c1ccccc1)c1ccccc1,0
CC1=NOC(=O)/C1=C\c1ccc(-c2cc(Cl)ccc2Cl)o1,37*
COC(=O)Cn1ncn2cccc2c1=O,0
O=[N+]([O-])c1cc(/C=N/N2CCN(C3c4ccccc4-c4ccccc43)CC2)ccc1Cl,0
O=C(Cc1ccc(NS(=O)(=O)c2ccc(F)cc2)cc1)NCc1ccccc1,2
N#Cc1c(NCCN)nc(-c2ccccc2)c2c1CCCC2,8
CCOc1cc(C2C(C(=O)c3ccc(C)o3)=C(O)C(=O)N2CCc2ccccc2)ccc1O (stereo not given),32*
CCN(CC)c1ccc(C(=O)n2cnc3ccccc32)cc1,30*
C/C(CC(=O)Nc1ccccn1)=N\NC(=O)C(=O)Nc1cccc(Cl)c1C,0
COc1ccc(/C=N/NC(=O)c2nc(-c3ccccc3)cc(-c3ccccc3)n2)cc1,35*
C/C(CC(=O)Nc1ccc(N(C)C)cc1)=N\NC(=O)c1ccccn1,33*
CCC(C)(C)n1nnnc1C(c1ccc(C)cc1)N(Cc1ccco1)Cc1cccs1 (stereo not given),7
COc1cccc(/C=N/NC(=O)c2ccc(-c3ccccc3)cc2)c1O,13
Cc1sc(NC(=O)C2CCCCC2C(=O)O)c(C(N)=O)c1-c1ccc(C(C)C)cc1 (stereo not given),27
O=S(=O)(CCc1nc2ccccc2o1)c1ccc2ccccc2c1,-5
COC(=O)c1ccc(-n2nnnc2SCc2ccccc2OC)cc1,2
COc1ccc(CNC(=O)c2cccc3c2C(=O)N(Cc2cccnc2)C3)cc1,-3
CCOC(=O)CCCNC(=O)COC(=O)c1ccc(O)cc1,-3
Cc1cc(OCC(=O)N2CCCC2)cc(C)c1Cl,4
Cc1ccc(-c2n[nH]c(=S)n2/N=C/C=C\c2ccccc2[N+](=O)[O-])cc1,27
Cn1c(=O)c2c(ncn2CC(O)CNc2ccc(Br)cc2)n(C)c1=O (stereo not given),-5
O=C(CN1CCCC1)N/N=C/c1ccc(-c2cccc(Cl)c2)o1,0
CCOC(=O)C1=C(O)/C(=C/c2ccc(-c3ccccc3C(=O)O)o2)SC1=Nc1ccc(OC)cc1,30*
CC(C)c1ccc(Nc2nc(NCc3ccco3)nc(N3CCOCC3)n2)cc1,21
COc1ccc2c(COC(=O)c3n[nH]c4ccccc34)cc(=O)oc2c1,9
SMILES,Artemis endo inh
COc1ccccc1NC(=O)c1[nH]c(C)c(C(C)=O)c1C,-4
CNc1nc(C)cc(C)c1S(=O)(=O)c1ccc(C)cc1,4
C=CCOC(=O)c1cc(-c2ccc(/C=C3\C(=O)NC(=O)C(C#N)=C3C)o2)ccc1Cl,36*
O=C(Cn1cnc2c(cnn2-c2ccc(F)cc2)c1=O)OCc1ccccc1,-1
Cc1ccc(Oc2nccc(-c3ccc(Cl)cc3)n2)cc1,-4
N#Cc1sc2nc3c(c(-c4ccco4)c2c1N)CCCC3,13
CC(C)CC(=O)Nc1ccc(N2CCOCC2)cc1,-9
N#Cc1c(-c2ccccc2)ccn(Cc2ccc(Cl)cc2)c1=O,6
Cc1ccc(O)c(C2=NOC(O)(C(F)(F)F)C2)c1 (stereo not given),-2
N#Cc1c(-c2ccccc2)nc2n(-c3ccccc3)nc(C(=O)Nc3ccccc3)n2c1=O,10
O=c1[nH]c2cc3c(cc2cc1CN(Cc1ccccc1)Cc1nnnn1Cc1ccco1)OCCO3,27
O=C(c1ccc(-c2nnc(Nc3ccccc3)c3ccccc23)cc1)N1C[C@H]2C[C@H](C1)c1cccc(=O)n1C2,6
CCN1CCc2c(sc(NC(=S)NC(=O)c3ccccc3)c2C#N)C1,1
Cc1sc2nc(SCc3nc(-c4ccccc4)no3)n(-c3ccccc3)c(=O)c2c1C,-9
O=C1CC(N(CCc2ccccc2)C(=S)Nc2cc(Cl)ccc2Cl)C(=O)N1c1c(Cl)cccc1Cl (stereo not given),4
CCC(C)Oc1ccccc1C1CC(=O)NC2=C1C(=O)CCC2 (stereo not given),-2
O=C(c1c(Cl)nc2sccn12)N1CCN(c2cccc(Cl)c2)CC1,-5
CC(=O)NC(c1ccco1)c1ccc2cccnc2c1O (stereo not given),-3
COc1cccc(-c2cc(C(F)(F)F)n3ncc(C(=O)O)c3n2)c1,-2
O=C(NCCCNC(=O)c1ccco1)c1ccco1,7
Cc1ccc(C(=O)N/C(=C\c2ccc(-c3cc(Cl)ccc3Cl)o2)C(=O)NCc2cccnc2)cc1,34*
O=c1c2ccccc2nc(-c2ccco2)n1/N=C/c1ccccc1O,-2
O=C(O)c1cccc(NC(=S)NC(=O)C(c2ccccc2)c2ccccc2)c1,25
CCOc1cc(C)c(Cl)cc1S(=O)(=O)NCC1CCCO1 (stereo not given),0
CCOC(=O)C(C)n1cnc2c(cnn2-c2ccc(Cl)cc2)c1=O (stereo not given),-6
COc1ccc(NC(=S)Nc2ccc(OCc3ccccc3)cc2)cc1OC,-3
Cc1cc(Cl)ccc1OCCCC(=O)NO,63*
N#Cc1c(C(F)(F)F)cc(C2CC2)nc1N1CCCC1,2
CCn1c(SCC(=O)c2ccc(O)c(O)c2)nnc1-c1ccccc1OC,30*
